# Reference: the antibiotic and cytotoxicity screens of Wong et al. (2023)
# Hit rate of the full screen: of about 39,000 compounds, about 1,500 (3.8%) were called active. What follows is part of a selection rich in actives, with near analogues and random picks from the rest.
# System: HSkMC (human skeletal muscle cells)
# Test: cytotoxicity call (relative viability < 0.9)
# Conditions: 10 µM
row,SMILES,cytotoxicity call
1,C[C@H](CO)N1C[C@H](C)[C@H](CN(C)S(=O)(=O)c2cccs2)Oc2ccc(NS(=O)(=O)c3cccs3)cc2C1=O,inactive
2,C[C@H]1CN([C@@H](C)CO)C(=O)Cc2cc(NC(=O)Cc3cn(C)c4ccccc34)ccc2O[C@@H]1CN(C)Cc1ccc(Oc2ccccc2)cc1,inactive
3,C[C@H]1CN([C@@H](C)CO)C(=O)Cc2cc(NC(=O)CCCCCC(=O)Nc3ccccc3N)ccc2O[C@H]1CN(C)S(C)(=O)=O,inactive
4,C[C@@H]1CN([C@@H](C)CO)C(=O)c2cc(NC(=O)CCCN(C)C)ccc2O[C@H]1CN(C)Cc1ccc(C(=O)O)cc1,inactive
5,COc1ccc(CN(C)C[C@H]2Oc3c(NC(=O)c4ccc(-c5nccs5)cc4)cccc3C(=O)N([C@H](C)CO)C[C@H]2C)cc1,inactive
6,C[C@@H]1CN([C@@H](C)CO)C(=O)c2cc(NC(=O)Cc3cn(C)c4ccccc34)ccc2O[C@H]1CN(C)C(=O)Nc1cccc2ccccc12,inactive
7,C[C@H]1CN([C@@H](C)CO)C(=O)c2cccc(NC(=O)Nc3cccc4ccccc34)c2O[C@@H]1CN(C)C(=O)Nc1ccc(C(F)(F)F)cc1,active
8,C[C@@H]1CCCCO[C@@H](CN(C)C(=O)Nc2ccc(C(F)(F)F)cc2)[C@H](C)CN([C@H](C)CO)C(=O)c2cc(NC(=O)Cc3ccccc3)ccc2O1,inactive
9,C[C@@H]1CN([C@H](C)CO)C(=O)Cc2cc(NC(=O)CCCCCC(=O)Nc3ccccc3N)ccc2O[C@@H]1CN(C)Cc1ccc(-c2ccccc2)cc1,active
10,C[C@@H]1CN([C@H](C)CO)C(=O)c2cccc(NC(=O)Nc3ccccc3)c2O[C@@H]1CN(C)Cc1ccc(Oc2ccccc2)cc1,inactive
11,COc1ccc(NC(=O)Nc2ccc3c(c2)CC(=O)N([C@@H](C)CO)C[C@@H](C)[C@H](CN(C)CC2CCCCC2)O3)cc1,inactive
12,CCc1cccc(C(C)C)c1NC(=O)Nc1ccccc1,inactive
13,COC(=O)CCc1c(c/2[nH]c1/C=C/1\N=C(/C=C/3\N=C(/C=C/4\N/C(=C2)[C@]2(C)[C@H](C(=O)OC)C(=CC=C42)C(=O)OC)C(=C3C=C)C)C(=C1CCC(=O)O)C)C,active
14,CO[C@H]1C[C@H](O[C@@H]2/C(C)=C/C[C@@H]3C[C@@H](C[C@]4(CC[C@H](C)[C@@H](C5CCCCC5)O4)O3)OC(=O)[C@@H]3C=C(C)/C(=N/O)[C@H]4OC/C(=C\C=C\[C@@H]2C)[C@]43O)O[C@@H](C)[C@@H]1O,active
15,C[C@@H]1CN([C@@H](C)CO)C(=O)c2cccc(NS(=O)(=O)c3cn(C)cn3)c2O[C@@H]1CN(C)S(=O)(=O)c1ccc(Cl)cc1,inactive
16,Oc1ccc(C2(c3ccccc3F)CCC(F)(F)CC2)cc1,inactive
17,C[C@@H]1CN([C@H](C)CO)C(=O)c2cc(NS(=O)(=O)c3ccccc3)ccc2O[C@H]1CN(C)Cc1ccc(Oc2ccccc2)cc1,inactive
18,C[C@H](CO)N1C[C@H](C)[C@@H](CN(C)S(=O)(=O)c2ccccc2)Oc2ncc(C#Cc3ccccc3F)cc2C1=O,inactive
19,C[C@@H]1CN([C@@H](C)CO)C(=O)Cc2cc(NC(=O)NC3CCCCC3)ccc2O[C@H]1CN(C)Cc1ccc(C(=O)Nc2ccccc2N)cc1,inactive
20,COc1ccc(CN(C)C[C@@H]2OCCCC[C@@H](C)Oc3ccc(NC(=O)Nc4cccc5ccccc45)cc3C(=O)N([C@H](C)CO)C[C@H]2C)cc1,active
21,Cc1noc(C)c1S(=O)(=O)Nc1cccc2c1O[C@H](CN(C)S(=O)(=O)c1ccccc1)[C@H](C)CN([C@@H](C)CO)C2=O,inactive

row,SMILES,cytotoxicity call
1,COc1ccccc1-c1cnc2c(c1)C(=O)N([C@H](C)CO)C[C@@H](C)[C@H](CN(C)C(=O)c1cccnc1)O2,inactive
2,C[C@H](CO)N1C[C@H](C)[C@H](CN(C)C(=O)Nc2ccccc2)Oc2ccc(NC(=O)Nc3ccc(C(F)(F)F)cc3)cc2CC1=O,inactive
3,C[C@H]1CN([C@@H](C)CO)C(=O)c2cc(NS(=O)(=O)c3cn(C)cn3)ccc2O[C@@H]1CN(C)C(=O)Nc1ccccc1,inactive
4,CO[C@@H]1CN(C)C(=O)c2ccc(NC(=O)C3CCOCC3)cc2OC[C@@H](C)N(C(=O)C2CCOCC2)C[C@H]1C,inactive
5,C[C@H](CO)N1C[C@H](C)[C@@H](CN(C)Cc2ccc(Cl)c(Cl)c2)Oc2ccc(NS(=O)(=O)c3ccc(Cl)cc3)cc2C1=O,active
6,O=C(O)/C=C/C(=O)O,inactive
7,Cc1ccc2oc(=O)cc(Cl)c2c1,inactive
8,Cc1ccc(F)c(S(=O)(=O)N2[C@@H]3CC[C@@H](C3)[C@H]2c2nc3cccc(OCc4ccc(F)cc4)c3[nH]2)c1,inactive
9,C[C@@H]1CN([C@@H](C)CO)C(=O)c2cc(NS(=O)(=O)c3ccccc3)ccc2O[C@@H]1CN(C)Cc1ccc(Cl)c(Cl)c1,active
10,COc1ccc(CN(C)C[C@H]2OCCCC[C@@H](C)Oc3ccc(NS(=O)(=O)c4ccc(F)cc4)cc3C(=O)N([C@@H](C)CO)C[C@@H]2C)cc1,inactive
11,CN1C[C@@H](N)CC1=O,inactive
12,C[C@@H]1CN([C@@H](C)CO)C(=O)c2cccc(NC(=O)Nc3ccc(C(F)(F)F)cc3)c2O[C@H]1CN(C)C(=O)Nc1cccc2ccccc12,inactive
13,Cc1noc(C)c1S(=O)(=O)Nc1ccc2c(c1)C(=O)N([C@H](C)CO)C[C@@H](C)[C@@H](CN(C)Cc1ccc(Cl)c(Cl)c1)OCCCC[C@H](C)O2,active
14,COc1ccc2[nH]cc(CCNC(C)=O)c2c1,inactive
15,C[C@H](CO)N1C[C@H](C)[C@@H](CN(C)C(=O)Nc2cccc3ccccc23)OCCCC[C@H](C)Oc2ccc(NC(=O)NC3CCCCC3)cc2C1=O,active
16,COc1ccc2c3c(n(c2c1)C)[C@H](CO)N(C[C@]13CN(C1)C(=O)CN1CCOCC1)C(=O)Nc1ccc(cc1)F,inactive
17,C[C@H]1CN([C@@H](C)CO)C(=O)c2cccc(NC(=O)CCCCCC(=O)Nc3ccccc3N)c2O[C@H]1CN(C)Cc1ccc(-c2ccccc2)cc1,inactive
18,Cc1ccc(S(=O)(=O)Nc2ccc3c(c2)CC(=O)N([C@@H](C)CO)C[C@@H](C)[C@H](CN(C)Cc2ccc(-c4ccccc4)cc2)O3)cc1,inactive
19,COc1ccc(S(=O)(=O)N2C[C@H](O)COC[C@@H]3O[C@@H](CC(=O)NCCCN(C)C)CC[C@H]32)cc1,inactive
20,C[C@H]1CN([C@@H](C)CO)C(=O)Cc2cc(NC(=O)Nc3ccc(F)cc3)ccc2O[C@@H]1CN(C)C(=O)Nc1ccc(C(F)(F)F)cc1,inactive
21,C[C@@H]1CN([C@H](C)CO)C(=O)c2cccc(NC(=O)Nc3cccc4ccccc34)c2O[C@@H]1CN(C)S(=O)(=O)c1ccc(F)cc1,inactive

row,SMILES,cytotoxicity call
1,C[C@@H]1CN([C@@H](C)CO)C(=O)c2cc(NC(=O)Cc3ccccc3)ccc2O[C@@H](C)CCCCO[C@@H]1CN(C)C(=O)Nc1cccc2ccccc12,inactive
2,Cc1cccc(NC(=O)Nc2ccc3c(c2)C(=O)N(C)[C@@H]2CC[C@H](CC(=O)NCc4ccccc4Cl)O[C@@H]2CO3)c1,inactive
3,CCOCCOCCOc1oc(C(=O)NC2CCCCC2)c(-c2ccc(Cl)cc2)c1S(=O)(=O)c1ccc(Cl)cc1,inactive
4,C[C@@H]1CCCCO[C@H](CN(C)C(=O)Nc2cccc3ccccc23)[C@@H](C)CN([C@@H](C)CO)C(=O)c2cc(NC(=O)Nc3ccc(C(F)(F)F)cc3)ccc2O1,inactive
5,COc1ccc(NC(=O)N(C)C[C@@H]2Oc3c(NS(C)(=O)=O)cccc3C(=O)N([C@@H](C)CO)C[C@@H]2C)cc1,inactive
6,C#CC1(O)CCC2C3CCC4=CCCCC4C3C(=C)CC21CC (stereo unspecified),inactive
7,COc1ccc(S(=O)(=O)Nc2ccc3c(c2)C(=O)N([C@H](C)CO)C[C@@H](C)[C@H](CN(C)Cc2ccc(C(F)(F)F)cc2)OCCCC[C@@H](C)O3)cc1,inactive
8,C#CC[C@H](c1nc2cc(Cl)ccc2c(=O)n1Nc1ccccc1)N(CCCN)C(=O)c1cccc(Cl)c1F,active
9,C[C@@H]1CN([C@@H](C)CO)C(=O)c2cc(NC(=O)Nc3cccc4ccccc34)ccc2O[C@@H]1CN(C)Cc1ccc(-c2ccccc2)cc1,active
10,Cc1noc(C)c1NC(=O)Nc1ccc2c(c1)CC(=O)N([C@@H](C)CO)C[C@H](C)[C@H](CN(C)S(=O)(=O)c1c(C)noc1C)O2,inactive
11,COc1ccc(S(=O)(=O)Nc2ccc3c(c2)C(=O)N([C@@H](C)CO)C[C@@H](C)[C@@H](CN(C)C(=O)Nc2ccc(C(F)(F)F)cc2)OCCCC[C@@H](C)O3)cc1,inactive
12,O=C(C[C@H]1C[C@@H]2c3cc(NS(=O)(=O)c4ccc(F)cc4)ccc3O[C@@H]2[C@H](CO)O1)NCc1cccnc1,inactive
13,C[C@H]1CN([C@@H](C)CO)C(=O)c2cccc(NS(=O)(=O)c3ccc(F)cc3)c2O[C@@H]1CN(C)S(=O)(=O)c1cn(C)cn1,inactive
14,C[C@H]1CCCCO[C@@H](CN(C)CC2CCCCC2)[C@@H](C)CN([C@@H](C)CO)C(=O)c2cc(NC(=O)Nc3cccc4ccccc34)ccc2O1,inactive
15,Cc1noc(C)c1NC(=O)N(C)C[C@H]1Oc2ccc(NC(=O)CCN3CCOCC3)cc2CC(=O)N([C@H](C)CO)C[C@@H]1C,inactive
16,C[C@H](CO)N1C[C@H](C)[C@@H](CN(C)C(=O)Nc2ccc(F)cc2)Oc2ccc(NC(=O)Nc3cccc4ccccc34)cc2CC1=O,inactive
17,COc1ccc(NC(=O)Nc2cccc3c2O[C@@H](CN(C)Cc2ccc(C(F)(F)F)cc2)[C@H](C)CN([C@H](C)CO)C3=O)cc1,inactive
18,C[C@H]1CN([C@@H](C)CO)C(=O)c2cccc(NC(=O)CCCCCC(=O)Nc3ccccc3N)c2O[C@@H]1CN(C)Cc1ccccc1,active
19,COc1ccc(CN(C)C[C@H]2Oc3c(NC(=O)C4CCOCC4)cccc3C(=O)N([C@@H](C)CO)C[C@@H]2C)cc1,inactive
20,O=C(CCCCn1c(=O)[nH]c2ccccc2c1=O)N1CCN(c2ncccn2)CC1,inactive
